In all, about 69,000 compounds went through this assay and about 8,600 (12%) showed an effect of 50% or more. Many of the other results were omitted from the sample, so strong results are more common in it than they were.
test system: Plasmodium berghei; test: Screen against P. berghei liver stage (PbLuc), transformed with Luciferase, at 10uM; format: functional, HepG2; conditions: tested at 10 uM

Row | Structure (SMILES) | INHIBITION
1 | Cc1csc(CNc2cccc(OCCN3CCCC3)c2)n1 | 28%
2 | CC(=O)NC(C(=O)N1CCn2cncc2C1)C(C)C (stereo unspecified) | 29.8%
3 | O=C1CCCN1Cc1ccc(C(=O)N2CCCC2c2cccs2)cc1 (stereo unspecified) | 4.52%
4 | CC1=C(C(=O)N(C)Cc2noc3c2CCCC3)C(C)NC(=O)N1 (stereo unspecified) | 11.8%
5 | CN(CC1CCCCO1)C(=O)c1ccnc(OC2CCC2)c1 (stereo unspecified) | 9.48%
6 | CCS(=O)(=O)N1CCC(NC(=O)c2ccccc2O)CC1 | -33.32%
7 | CN(CC(F)(F)F)C(=O)Cn1cc(NC(=O)C(C)(C)C)cn1 | -0.551%
8 | COCC(=O)NC[C@]1(O)CN(Cc2ccc3c(c2)OCCO3)C[C@H]1O | 66.8%
9 | COC(C)c1cccc(NC(=O)N(CCC#N)Cc2ccccn2)c1 (stereo unspecified) | 27.8%
10 | COc1ccc([C@@H]2NC(=O)N[C@H]3OCCC[C@H]32)cc1 | 42.1%
11 | COc1ccccc1CN(Cc1cccnc1)Cc1c[nH]c(C)n1 | 12%
12 | COc1c(C2CCCN2C(=O)c2ccnc(C)n2)c(C)nn1C (stereo unspecified) | 3.73%
13 | O[C@@H]1C[C@H]2CN(Cc3ccsc3)[C@@H](Cc3ccccc3)CN2C1 | 39.3%
14 | CC1=N[C@@]2(CC[C@@H]3CN(C(=O)Nc4ccc(F)cc4)C[C@@H]32)C(=O)N1C | 0.542%
15 | CS(=O)(=O)NCCC1CCCCN1C(=O)NCCc1ccccn1 (stereo unspecified) | -25.6%
16 | CN1CCCN(c2nccc(-c3cncnc3C3CCCCC3)n2)CC1 | 50.1%
17 | CN(C)[C@H]1CCCCN(C(=O)COCc2nc3cc(F)ccc3[nH]2)C1 | 51.3%
18 | CS(=O)(=O)c1cncnc1C1CCCN(C(=O)Nc2ccccc2F)C1 (stereo unspecified) | -8.76%
19 | CN(C)[C@H]1CCCCN(C(=O)c2cccc(N3CCS(=O)(=O)CC3)c2)C1 | 30.9%
20 | Cc1ccn(-c2ccnc(N3CCN(c4ncccn4)CC3)n2)n1 | 44.9%
21 | Cc1ncc2c(c1CNC(=O)C1(c3ccc(F)cc3)CC1)CCNC2 | 61.9%
22 | CC(NC(=O)CNc1cc2c(cc1Cl)OCCO2)c1ccco1 (stereo unspecified) | -10.3%

Row | Structure (SMILES) | INHIBITION
23 | O=C(c1cnccn1)N1CCC2(CCN(Cc3ccsc3)CC2)CC1 | 16.4%
24 | COc1ccc(CN2CCC(C(N)=O)C2)c(Br)c1OC (stereo unspecified) | -0.87%
25 | CS(=O)(=O)NC1CCN(C(=O)NCc2cccnc2)CC1 | 59%
26 | CN(C)c1cc(CNC(=O)Nc2ccc(F)cc2)ccn1 | 17.8%
27 | Cc1cnc(N2CCC[C@@H]3CN(CC(=O)N(C)C)C[C@@H]32)nc1 | 52.3%
28 | CC(C)c1ccc(/C=C/CC(=O)NC2CCS(=O)(=O)CC2)cc1 | 71.2%
29 | CCc1nn(C)c(Cl)c1CN1CCC(Cc2nncn2C)CC1 | -7.25%
30 | CCNC(=O)[C@@H]1C[C@H](NC(=O)Cn2ccnc2)CN1Cc1ccsc1 | 39.3%
31 | COc1cccc(CNCc2nnc3n2CC(C(F)(F)F)CC3)c1 (stereo unspecified) | 45.1%
32 | Cc1nnc(N2CCOC(Cn3cccn3)C2)c(C#N)c1C (stereo unspecified) | 17.8%
33 | CCc1nccn1-c1cccc(C2CCN(C(=O)COC)CC2)n1 | 20.8%
34 | COc1ccc(NC(=O)N2CCCC2c2ccco2)c(OC)c1 (stereo unspecified) | 41.5%
35 | CCc1nc(C2CCCN2CC(=O)Nc2cc(C)no2)no1 (stereo unspecified) | -14.7%
36 | CN1N=C(C(=O)N2CCCC(CCc3c(F)cccc3F)C2)CCC1=O (stereo unspecified) | 0.139%
37 | Cc1csc([C@H]2C[C@@H]3CCN(Cc4cc(C)on4)C[C@H]3O2)n1 | 64.7%
38 | COCCN(Cc1ccoc1)C(=O)c1ccc(Cl)s1 | 25.1%
39 | COc1ccc(CN2CCn3c(C(=O)N(C)C)cnc3C2)cc1 | 26.4%
40 | COC(=O)COn1c(SC)nc2ccccc2c1=O | 48%
41 | Cc1cnc(-n2cnnc2)c(-c2cccc3c2CCNC3)c1 | 53.3%
42 | Cc1cc(C)n(CC2CN(CC(=O)NCc3cccs3)CCO2)n1 (stereo unspecified) | 18.933%
43 | C[C@H]1C[C@H]2CN(S(=O)(=O)c3ccc(F)cc3)CC[C@H]2O1 | -7.28%
44 | O=C1CCCN1CCCN1CCCC1Cn1cccn1 (stereo unspecified) | 24.6%

Row | Structure (SMILES) | INHIBITION
45 | CN1C(=O)CC(c2cnn(C)c2)C12CCN(C(=O)c1ccnnc1)CC2 (stereo unspecified) | 57.9%
46 | O=C(O)c1cc(S(=O)(=O)N2CCOc3ccccc32)cc(Cl)c1Cl | 23.25%
47 | CCOc1ccc(Br)cc1C1CCCCN1 (stereo unspecified) | 18.4%
48 | CCS(=O)(=O)NCC1Cn2nnc(-c3ccccc3)c2CO1 (stereo unspecified) | 54.4%
49 | NC(=O)c1cnc(NC2CC2)nc1CCNC(=O)CC1CCCC1 | 31.3%
50 | COc1ccc(OCC(C)NS(C)(=O)=O)cc1 (stereo unspecified) | 0.472%
51 | Cc1nc(C)n(CC2CCCN(c3ccnc(-c4ccccc4)n3)C2)n1 (stereo unspecified) | 26.6%
52 | CCOC(=O)CNC(=O)NCc1cccn1Cc1ccccc1C | -21.3%
53 | c1cncc(CCc2nc(C3CC3)nn2-c2ccc3c(c2)OCCO3)c1 | 50.1%
54 | CCOCCOC(C)C(=O)NCc1cn2cc(Cl)ccc2n1 (stereo unspecified) | 53.4%
55 | Cc1cc(C(=O)N2CCCC(n3ccnc3)C2)c(C)n1C1CC1 (stereo unspecified) | 27.4%
56 | Cc1nc(-c2ccccc2)sc1CSCCS(C)(=O)=O | 20.1%
57 | CN(C)CCOc1cccc(CN2CCCC3(C2)CN(C)C(=O)O3)c1 (stereo unspecified) | 20.9%
58 | CCc1nnc(Nc2cc(C)nc(C3CN(C(C)=O)CCO3)c2)s1 (stereo unspecified) | -4.25%
59 | NCCn1nc(C2CCN(Cc3ccc(Cl)c(Cl)c3)C2)c2nccnc21 (stereo unspecified) | 71.1%
60 | COCC[C@]1(O)CCN(Cc2nc(C)c(C)s2)C[C@H]1C | -47.4%
61 | Cc1ccc(CC2CCCN(S(C)(=O)=O)C2)nc1 (stereo unspecified) | 21.9%
62 | Cc1cnc(CN(C)C2CCCN(c3cccnn3)C2)cn1 (stereo unspecified) | 3.19%
63 | Cc1ncsc1C(=O)N1CCC(c2ccc3c(NC(C)C)n[nH]c3n2)C1 (stereo unspecified) | -3.94%
64 | Cc1nonc1C(=O)N1CCCC(c2ncncc2-c2ccncc2)C1 (stereo unspecified) | 42.1%
65 | CCn1cnnc1CNC(=O)N(C)Cc1ccc2c(c1)OCCO2 | 30.2%
66 | Cc1ccccc1CN1CCN(c2ncnc3c2NC(=O)CN3)CC1 | -4.76%

Row | Structure (SMILES) | INHIBITION
67 | CC(C)N(C)S(=O)(=O)c1ccc2c(c1)CCN(C(=O)c1cccnn1)C2 | 23.2%
68 | COc1ccc(NC(=O)N(CCO)Cc2ccsc2)c(OC)c1 | 5.85%
69 | O=C(c1ccco1)N1C[C@@H]2CCN(c3cccnc3)C[C@@H]2C1 | 90.5%
70 | CCc1ncc2c(n1)CN(Cc1nc(-c3ccccn3)no1)CC2 | 47.1%
71 | CC(C)CCN1C2(CCN(c3ncccn3)C2)c2ccccc2S1(=O)=O (stereo unspecified) | 13.5%
72 | Cc1c(-c2cccs2)nn2c(=O)c3c([nH]c12)CN(C(=O)C1CC1)C3 | 43.7%
73 | O=C([C@H]1CCS(=O)(=O)[C@@H]2CN(CCc3ccccc3)C[C@H]12)N1CCCC1 | 39.3%
74 | O=C(c1ccccn1)N1CCC(Cc2cnc3[nH]ccc3c2)CC1 | -12.2%
75 | Cc1nc(-c2cccnc2)ncc1C(=O)N1CCC(C(C)N(C)C)CC1 (stereo unspecified) | 70.4%
76 | O=C1[C@H]2CN(S(=O)(=O)c3ccccc3)C[C@H]2CN1Cc1cccnc1 | -29%
77 | Cc1noc(CN(C)c2ccccc2)n1 | 29.8%
78 | O=c1c2c[nH]c(N3CCOCC3)nc-2cn1C1CCS(=O)(=O)C1 (stereo unspecified) | 24%
79 | COc1ccc(NC(=O)COc2nn(C)c3nc(C)cc(C)c23)cn1 | 22.8%
80 | CC(NC(=O)NCCCn1cncn1)c1ccc(C#N)cc1 (stereo unspecified) | 24.75%
81 | Cc1cccc(C2CCCN2Cc2nc(N)nc(N(C)C)n2)c1C (stereo unspecified) | 35.2%
82 | CN(Cc1cccc(F)c1)Cc1nc2c(cnn2C)c(=O)[nH]1 | 23.7%
83 | CCN1CCn2c(C)cnc2C12CCN(C(=O)c1ccc(Cl)cc1)CC2 | 31.9%
84 | COCC(=O)NC(c1ccc(Cl)cc1)C(F)(F)F (stereo unspecified) | -21.8%
85 | COC(=O)c1sc(C(F)(F)F)cc1OC | 43.2%
86 | Cn1cc(N2CCC3(CCN(C(=O)[C@H]4CCCO4)C3)C2=O)cn1 (stereo partly specified) | 12.7%
87 | COCCN1CCC(CN(C)c2nc3c(s2)c(C)nn3C)CC1 | 64.4%
88 | O=C(c1ccco1)N1CCC2(CCC(=O)N2Cc2ccncc2)CC1 | 8.74%

Row | Structure (SMILES) | INHIBITION
89 | O=c1[nH]c(CCN2CCCCC2Cn2cccn2)nc2ccccc12 (stereo unspecified) | 36.1%
90 | CN(C)c1cc(C2CCCN(C(=O)Cn3cc(Cl)cn3)C2)ccn1 (stereo unspecified) | 2.71%
91 | O=S(=O)(c1cccs1)N1CC[C@@H](O)[C@@H]1Cc1ccncc1 | 71.9%
92 | O=C(N[C@@H]1CC[C@@H](N2CCOCC2)[C@@H]1O)c1cnn2cccnc12 | 38.8%
93 | CSCC[C@H](N)C(=O)N1CC(Oc2ccccc2C)C1 | -13.5%
94 | Cc1cccc(C(=O)N2CC[C@@H]3CN(c4ncccn4)CCO[C@@H]3C2)c1 | 4.27%
95 | CC(C)OCCCNC(=O)CS(=O)(=O)Cc1cccc(Cl)c1 | -63.3%
96 | CCc1n[nH]c(C2CN(C(=O)Cc3cccs3)CCO2)n1 (stereo unspecified) | -33.7%
97 | Cc1cc(=O)n(CC(=O)NCC2CCCO2)c(-c2ccc(F)cc2)n1 (stereo unspecified) | 50.1%
98 | CCNC(=O)CN(CC)C(=O)c1csc(Cc2ccccc2F)n1 | 32%
99 | CC(=O)Nc1nc(CN2CCOC(Cn3nc(C)cc3C)C2)cs1 (stereo unspecified) | 15.6%
100 | c1nc(N2CCCC(Cn3cncn3)C2)c2sccc2n1 (stereo unspecified) | 85.4%
101 | c1ccc(Cc2noc(CN3CCOC(Cn4cncn4)C3)n2)cc1 (stereo unspecified) | 13.3%
102 | O=C([C@@H]1C[C@@H]2CCN(C3CCOCC3)C[C@@H]2O1)N1CCCC1 | -24.1%
103 | CN1CCC(CNC(=O)CCSc2ccc3c(c2)OCCO3)C1 (stereo unspecified) | 28.5%
104 | CCCc1nc(C)c(CNc2nc(C)nc3oc(C)nc23)s1 | 48.9%
105 | CS(=O)(=O)c1ccc(CN2CCCC3(C2)C(=O)Nc2ccccc23)cc1 (stereo unspecified) | 69%
106 | Cn1cccc1C(=O)N1CCn2cc(CNC(=O)CC3CC3)nc2C1 | 9.67%

From ChEMBL document CHEMBL4513216, “Probing the Open Global Health Chemical Diversity Library for Multistage-Active Starting Points for Next-Generation Antimalarials” (ACS Infect Dis, 2020)
